About 79,000 compounds went through this panel and 15% of them were active in at least one assay; those are over-represented in the sample as a whole. The source made the active and inactive calls. No stated cut-off is given here; in the data, active means growth inhibition above about 70%; inactive means the rest.
Legend:
[1] = NCI Yeast Anticancer Drug Screen. Data for the wt1 strain (AID 149);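 further: 0% = growth of vehicle-treated wt1 cultures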; settings: S. cerevisiae wt1 strain (SPY 50644) growth inhibition, active compounds read high
Method in brief: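 The wt1 strain was treated with compounds, and growth was compared with vehicle-treated cultures to give inhibition.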

[2] = NCI Yeast Anticancer Drug Screen. Data for the rad50EPP+ strain (AID 151);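 further: 0% = growth of vehicle-treated control cultures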; settings: S. cerevisiae rad50 mutant strain, active compounds read high
Method in brief: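 Genetically defined yeast (rad50EPP+, DNA damage repair alteration) is grown with compound, and inhibition of growth is expressed relative to vehicle-treated controls.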

[3] = NCI Yeast Anticancer Drug Screen. Data for the rad50 strain (AID 155);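 further: 0% = growth of vehicle-only cultures of the same strain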; settings: S. cerevisiae rad50 strain growth inhibition, active compounds read high
Method in brief: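 Cells are treated with compound, grown, and their growth is then scored against vehicle-only cultures of the same repair-deficient yeast strain.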

[4] = NCI Yeast Anticancer Drug Screen. Data for the mec2-1 strain (AID 157); settings: S. cerevisiae mec2-1 strain, active compounds read high
Method in brief: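 Each compound was tested on mec2-1 yeast, a strain altered in DNA damage repair or cell cycle control. Growth inhibition is reported relative to vehicle.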

[5] = NCI Yeast Anticancer Drug Screen. Data for the rad14 strain (AID 159);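 further: 0% = growth of vehicle-treated control cultures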; settings: S. cerevisiae rad14 strain growth inhibition, active compounds read high
Method in brief: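 Readout: yeast growth inhibition, referenced to vehicle-only cultures. Strain bears a defined alteration in DNA damage repair.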

[6] = NCI Yeast Anticancer Drug Screen. Data for the sgs1 mgt1 strain (AID 161);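 further: 0% = growth of cultures given vehicle only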; settings: S. cerevisiae sgs1 mgt1 strain, active compounds read high
Method in brief: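 Mutant yeast exposed to compound; growth scored against vehicle-only wells.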

[7] = NCI Yeast Anticancer Drug Screen. Data for the CLN2oe strain (AID 163);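 further: 0% = growth of vehicle-only control cultures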; settings: S. cerevisiae CLN2oe strain, active compounds read high
Method in brief: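 First, the altered yeast strain was treated with each compound; second, its growth was measured; finally, inhibition was derived by comparison with vehicle controls.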

[8] = NCI Yeast Anticancer Drug Screen. Data for the cln2 rad14 strain (AID 165);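 further: 0% = growth equal to vehicle treated cultures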; settings: S. cerevisiae cln2 rad14 strain, active compounds read high
Method in brief: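 Test compounds were added to cln2 rad14 yeast cultures; inhibition of growth was then determined by comparison with vehicle treatment.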

[9] = NCI Yeast Anticancer Drug Screen. Data for the bub3 strain (AID 167); settings: S. cerevisiae bub3 mutant strain, active compounds read high
Method in brief: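 Part of a panel of yeast mutants defective in DNA damage repair or cell cycle regulation. Each strain is grown with compound, and inhibition is calculated relative to solvent-treated cultures.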

[10] = NCI Yeast Anticancer Drug Screen. Data for the wt2 strain (AID 169);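 further: 0% = growth of vehicle-treated yeast cultures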; settings: S. cerevisiae wt2 strain growth inhibition, active compounds read high
Method in brief: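 The panel's yeast strains carry defined changes in DNA repair or cell cycle genes. Each strain is grown with compound, and growth loss is scored relative to vehicle.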

[11] = NCI Yeast Anticancer Drug Screen. Data for the mlh1 strain (AID 171);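 further: 0% = growth of vehicle-treated control cultures of the same strain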; settings: S. cerevisiae mlh1 strain growth inhibition, active compounds read high
Method in brief: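 Inhibition values reflect reduced yeast growth in the presence of compound, referenced to vehicle controls, using a strain chosen for its alteration in DNA repair or cell cycle control.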

[12] = NCI Yeast Anticancer Drug Screen. Data for the sgs1 strain (AID 173);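 further: 0% = growth of vehicle-only control cultures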; settings: S. cerevisiae sgs1 mutant, active compounds read high
Method in brief: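 Vehicle-treated cultures served as reference for growth inhibition of a yeast strain altered in DNA damage repair or cell cycle control after compound exposure.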

[13] = NCI Yeast Anticancer Drug Screen. Data for the mlh1 rad18 strain (AID 175); settings: S. cerevisiae mlh1 rad18 strain growth inhibition, active compounds read high
Method in brief: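 Inhibition values reflect reduced growth of mutant yeast versus vehicle-treated controls following compound exposure; the mutations affect DNA damage repair.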

[14] = NCI Yeast Anticancer Drug Screen. Data for the rad18 strain (AID 177); settings: S. cerevisiae rad18 mutant growth inhibition, active compounds read high
Method in brief: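 Steps: expose repair-mutant yeast to compound; measure growth; express as inhibition relative to vehicle control.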

[15] = NCI Yeast Anticancer Drug Screen. Data for the mgt1 strain (AID 153); settings: S. cerevisiae mgt1 mutant growth inhibition, active compounds read high
Method in brief: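 In the mgt1 strain, test compounds were added and growth inhibition was determined relative to vehicle-treated controls.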

[16] = at 5.0 µM (retest, dose inferred, filed as 0.5)
[17] = at 50.0 µM (retest, dose inferred, filed as 5.0)

Measured: growth inhibition

CCOC(=O)CNC(=O)c1[nH]cnc1/N=N/N(C)C
active: [1]; at 100.0 µM 98% | [3]; at 50.0 µM 89.6% | [3]; at 100.0 µM 97% | [4]; at 50.0 µM 90.3% | [4]; at 100.0 µM 98% | [5]; at 100.0 µM 97% | [6]; at 50.0 µM 89.5% | [7]; at 100.0 µM 98% | [8]; at 50.0 µM 90.5% | [9]; [17] 96% | [9]; at 50.0 µM 91.4% | [9]; at 100.0 µM 98% | [10]; at 100.0 µM 97% | [11]; at 100.0 µM 98% | [12]; at 100.0 µM 98% | [13]; at 50.0 µM 71.5% | [14]; at 100.0 µM 98%
inactive: [1]; at 1.2 µM 8% | [1]; at 3.7 µM 9% | [1]; at 11.0 µM 12% | [1]; at 33.0 µM 12% | [2]; at 1.2 µM -23% | [2]; at 3.7 µM -21% | [2]; at 11.0 µM -21% | [2]; at 33.0 µM -30% | [2]; at 100.0 µM -13% | [3]; at 1.2 µM -5% | [3]; at 3.7 µM 4% | [3]; [16] -10% | [3]; at 11.0 µM 2% | [3]; at 33.0 µM 5% | [3]; [17] 7% | [4]; at 1.2 µM -8% | [4]; at 3.7 µM -10% | [4]; [16] -7% | [4]; at 11.0 µM -8% | [4]; at 33.0 µM -6% | [4]; [17] -17% | [5]; at 1.2 µM 2% | [5]; at 3.7 µM 2% | [5]; at 11.0 µM 1% | [5]; at 33.0 µM 1% | [6]; [16] -12% | [6]; [17] -7% | [7]; at 1.2 µM 26% | [7]; at 3.7 µM 23% | [7]; at 11.0 µM 17% | [7]; at 33.0 µM 44% | [8]; [16] -1% | [8]; [17] 35% | [9]; at 1.2 µM 22% | [9]; at 3.7 µM 31% | [9]; [16] 3% | [9]; at 11.0 µM 29% | [9]; at 33.0 µM 62% | [10]; at 1.2 µM -2% | [10]; at 3.7 µM 1% | [10]; at 11.0 µM 0% | [10]; at 33.0 µM 1% | [11]; at 1.2 µM 13% | [11]; at 3.7 µM 5% | [11]; at 11.0 µM 4% | [11]; at 33.0 µM 2% | [12]; at 1.2 µM 10% | [12]; at 3.7 µM 1% | [12]; at 11.0 µM -2% | [12]; at 33.0 µM 9% | [13]; [16] -30% | [13]; [17] 59% | [14]; at 1.2 µM 0% | [14]; at 3.7 µM -11% | [14]; at 11.0 µM -13% | [14]; at 33.0 µM -3%

CCc1[nH]nc(C(N)=O)c1N=NN(C)C
inactive: [1]; at 1.2 µM -6% | [1]; at 3.7 µM -4% | [1]; at 11.0 µM -7% | [1]; at 33.0 µM -5% | [1]; at 100.0 µM 1% | [3]; at 1.2 µM -4% | [3]; at 3.7 µM 5% | [3]; [16] -118% | [3]; at 11.0 µM 49% | [4]; at 1.2 µM 3% | [4]; at 3.7 µM -1% | [4]; [16] -46% | [4]; at 11.0 µM 7% | [4]; at 33.0 µM 25% | [4]; [17] 11% | [4]; at 50.0 µM 17.7% | [5]; at 1.2 µM -1% | [5]; at 3.7 µM -3% | [5]; at 11.0 µM 3% | [5]; at 33.0 µM 13% | [5]; at 100.0 µM 41% | [6]; [16] -57% | [6]; [17] 14% | [6]; at 50.0 µM 12.8% | [7]; at 1.2 µM -2% | [7]; at 3.7 µM -3% | [7]; at 11.0 µM 0% | [7]; at 33.0 µM 1% | [7]; at 100.0 µM 18% | [8]; [16] -53% | [8]; [17] -35% | [8]; at 50.0 µM 21.1% | [9]; at 1.2 µM -9% | [9]; at 3.7 µM -5% | [9]; [16] -66% | [9]; at 11.0 µM -3% | [9]; at 33.0 µM -6% | [9]; [17] -84% | [9]; at 50.0 µM -15.4% | [9]; at 100.0 µM 14% | [10]; at 1.2 µM -1% | [10]; at 3.7 µM 0% | [10]; at 11.0 µM -1% | [10]; at 33.0 µM 0% | [10]; at 100.0 µM 11% | [11]; at 1.2 µM 4% | [11]; at 3.7 µM -4% | [11]; at 11.0 µM -2% | [11]; at 33.0 µM 6% | [11]; at 100.0 µM 21% | [12]; at 1.2 µM 0% | [12]; at 3.7 µM -5% | [12]; at 11.0 µM 15% | [12]; at 33.0 µM 53% | [13]; [16] -126% | [13]; [17] 1% | [14]; at 1.2 µM 1% | [14]; at 3.7 µM 6% | [14]; at 11.0 µM 28%
active: [3]; at 33.0 µM 90% | [3]; [17] 85% | [3]; at 50.0 µM 90.1% | [3]; at 100.0 µM 97% | [4]; at 100.0 µM 94% | [12]; at 100.0 µM 88% | [13]; at 50.0 µM 70.7% | [14]; at 33.0 µM 85% | [14]; at 100.0 µM 96%

N#CC(=S)Nc1cccc(Cl)c1
inactive: [1]; at 1.2 µM 7% | [1]; at 3.7 µM 10% | [1]; at 11.0 µM 23% | [1]; at 33.0 µM 31% | [1]; at 100.0 µM 41% | [2]; at 1.2 µM -12% | [2]; at 3.7 µM 2% | [2]; at 11.0 µM 10% | [2]; at 33.0 µM 25% | [2]; at 100.0 µM 46% | [15]; at 1.2 µM 2% | [15]; at 3.7 µM 15% | [15]; at 11.0 µM 24% | [15]; at 33.0 µM 42% | [3]; at 1.2 µM 5% | [3]; at 3.7 µM 8% | [3]; [16] 39% | [3]; at 11.0 µM 3% | [3]; at 33.0 µM 18% | [3]; at 50.0 µM 46.9% | [3]; at 100.0 µM 51% | [4]; at 1.2 µM 28% | [4]; at 3.7 µM 19% | [4]; [16] 19% | [4]; at 11.0 µM 33% | [4]; at 33.0 µM 28% | [4]; [17] 64% | [4]; at 50.0 µM 57% | [5]; at 1.2 µM 2% | [5]; at 3.7 µM -6% | [5]; at 11.0 µM 9% | [5]; at 33.0 µM 35% | [6]; [16] 28% | [6]; [17] 68% | [6]; at 50.0 µM 66.7% | [7]; at 1.2 µM 8% | [7]; at 3.7 µM 28% | [7]; at 11.0 µM 17% | [7]; at 33.0 µM 43% | [7]; at 100.0 µM 54% | [8]; [16] 8% | [8]; [17] 27% | [8]; at 50.0 µM 17.6% | [9]; at 1.2 µM 12% | [9]; at 3.7 µM 7% | [9]; [16] 26% | [9]; at 11.0 µM 2% | [9]; at 33.0 µM 41% | [9]; [17] 63% | [9]; at 50.0 µM 51.3% | [9]; at 100.0 µM 67% | [10]; at 1.2 µM 2% | [10]; at 3.7 µM 5% | [10]; at 11.0 µM -22% | [10]; at 33.0 µM 31% | [11]; at 1.2 µM 2% | [11]; at 3.7 µM 7% | [11]; at 11.0 µM 26% | [11]; at 33.0 µM 43% | [12]; at 1.2 µM 2% | [12]; at 3.7 µM 7% | [12]; at 11.0 µM 24% | [12]; at 33.0 µM 43% | [13]; [16] 64% | [14]; at 1.2 µM 1% | [14]; at 3.7 µM 12% | [14]; at 11.0 µM 23% | [14]; at 33.0 µM 37% | [14]; at 100.0 µM 58%
active: [15]; at 100.0 µM 76% | [3]; [17] 82% | [4]; at 100.0 µM 80% | [5]; at 100.0 µM 79% | [10]; at 100.0 µM 94% | [11]; at 100.0 µM 78% | [12]; at 100.0 µM 70% | [13]; [17] 86% | [13]; at 50.0 µM 88.4%
